Experiments:
Experiment in all cases: DAPPL (digital affinity profiling via proximity ligation, sequencing); 10 mM Tris-HCl pH 7.5, 50 mM NaCl, 1 mM DTT, 4% glycerol, room temperature, 30 min; GST-TFs on glutathione beads, 16-mer random dsDNA library, 0.1% formaldehyde crosslink after washing; high values mean tight binding
FEV = target: T1, FEV (Homo sapiens, UniProt Q99581 1-238); conditions: protein: recombinant; tags: N-terminal GST; dsDNA, one strand shown
T1 sequence: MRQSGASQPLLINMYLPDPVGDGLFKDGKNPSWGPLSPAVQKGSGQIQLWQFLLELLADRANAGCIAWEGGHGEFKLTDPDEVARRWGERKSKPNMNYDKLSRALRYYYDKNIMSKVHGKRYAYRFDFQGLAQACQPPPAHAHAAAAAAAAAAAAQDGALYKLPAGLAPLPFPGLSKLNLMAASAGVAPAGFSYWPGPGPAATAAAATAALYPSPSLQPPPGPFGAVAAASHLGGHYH
Outline: (§1)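 A tag-only sample was pooled with DNA-barcoded human transcription factors that had been expressed in yeast as GST fusions and captured on glutathione beads. The pools were incubated for 30 min at room temperature with 200 nmole of a random double-stranded 16-mer DNA library in Tris/NaCl/DTT/glycerol buffer, then washed, crosslinked with 0.1% formaldehyde, proximity-ligated (BsaI/T4 ligase, 1 h, 37 °C), PCR-amplified and sequenced on an Illumina NextSeq500. Binding signal is each hexamer's read frequency for a factor divided by its frequency for the tag-only sample.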

ETV5 = ETV5 (Homo sapiens, UniProt P41161 1-510); conditions: protein: recombinant; tags: N-terminal GST; dsDNA, one strand shown
ETV5, sequence (P41161 whole entry): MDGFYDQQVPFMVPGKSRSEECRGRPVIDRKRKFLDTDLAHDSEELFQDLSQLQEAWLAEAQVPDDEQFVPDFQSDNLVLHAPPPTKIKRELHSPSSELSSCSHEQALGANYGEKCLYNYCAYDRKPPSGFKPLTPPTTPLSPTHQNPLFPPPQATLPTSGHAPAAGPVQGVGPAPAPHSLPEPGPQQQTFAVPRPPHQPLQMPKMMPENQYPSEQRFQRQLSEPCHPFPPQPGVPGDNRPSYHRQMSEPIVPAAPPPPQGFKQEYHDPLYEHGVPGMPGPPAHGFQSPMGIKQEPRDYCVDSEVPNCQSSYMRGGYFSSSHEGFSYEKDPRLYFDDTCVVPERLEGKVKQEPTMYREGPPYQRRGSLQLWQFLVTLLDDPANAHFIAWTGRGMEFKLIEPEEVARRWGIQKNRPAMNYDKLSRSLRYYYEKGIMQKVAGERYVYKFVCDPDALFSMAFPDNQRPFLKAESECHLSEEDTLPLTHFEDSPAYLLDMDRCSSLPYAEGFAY
Outline: as §1

HSF1 = HSF1 (Homo sapiens, UniProt Q00613 1-529); conditions: protein: recombinant; tags: N-terminal GST; chain copies: 3; dsDNA, one strand shown
HSF1, sequence (Q00613 whole entry): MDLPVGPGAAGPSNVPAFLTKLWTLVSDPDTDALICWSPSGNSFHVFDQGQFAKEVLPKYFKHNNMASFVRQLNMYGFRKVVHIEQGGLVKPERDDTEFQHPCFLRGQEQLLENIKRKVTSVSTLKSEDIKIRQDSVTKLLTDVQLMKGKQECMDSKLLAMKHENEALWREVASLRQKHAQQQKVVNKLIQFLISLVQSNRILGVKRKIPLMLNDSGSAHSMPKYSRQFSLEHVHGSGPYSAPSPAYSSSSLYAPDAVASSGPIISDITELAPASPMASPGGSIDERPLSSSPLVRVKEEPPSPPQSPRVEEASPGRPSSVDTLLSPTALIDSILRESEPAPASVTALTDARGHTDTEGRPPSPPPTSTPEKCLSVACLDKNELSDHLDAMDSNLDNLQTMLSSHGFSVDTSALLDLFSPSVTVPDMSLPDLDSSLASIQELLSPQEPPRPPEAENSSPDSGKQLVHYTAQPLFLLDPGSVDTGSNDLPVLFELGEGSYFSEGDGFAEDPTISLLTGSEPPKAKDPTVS
Outline: as §1

SPIC = target: T2, SPIC (Homo sapiens, UniProt Q8N5J4 1-248); conditions: protein: recombinant; tags: N-terminal GST; dsDNA, one strand shown
T2 sequence: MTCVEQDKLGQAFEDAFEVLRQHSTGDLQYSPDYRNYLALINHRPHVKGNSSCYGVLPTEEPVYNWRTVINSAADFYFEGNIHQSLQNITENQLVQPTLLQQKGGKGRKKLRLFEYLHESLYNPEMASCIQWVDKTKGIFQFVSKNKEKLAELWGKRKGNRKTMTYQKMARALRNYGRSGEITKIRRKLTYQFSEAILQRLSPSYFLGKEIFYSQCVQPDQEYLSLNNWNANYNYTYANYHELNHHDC
Outline: as §1

ELF4 = ELF4 (Homo sapiens, UniProt Q99607 1-663); conditions: protein: recombinant; tags: N-terminal GST; dsDNA, one strand shown
ELF4, sequence (Q99607 whole entry): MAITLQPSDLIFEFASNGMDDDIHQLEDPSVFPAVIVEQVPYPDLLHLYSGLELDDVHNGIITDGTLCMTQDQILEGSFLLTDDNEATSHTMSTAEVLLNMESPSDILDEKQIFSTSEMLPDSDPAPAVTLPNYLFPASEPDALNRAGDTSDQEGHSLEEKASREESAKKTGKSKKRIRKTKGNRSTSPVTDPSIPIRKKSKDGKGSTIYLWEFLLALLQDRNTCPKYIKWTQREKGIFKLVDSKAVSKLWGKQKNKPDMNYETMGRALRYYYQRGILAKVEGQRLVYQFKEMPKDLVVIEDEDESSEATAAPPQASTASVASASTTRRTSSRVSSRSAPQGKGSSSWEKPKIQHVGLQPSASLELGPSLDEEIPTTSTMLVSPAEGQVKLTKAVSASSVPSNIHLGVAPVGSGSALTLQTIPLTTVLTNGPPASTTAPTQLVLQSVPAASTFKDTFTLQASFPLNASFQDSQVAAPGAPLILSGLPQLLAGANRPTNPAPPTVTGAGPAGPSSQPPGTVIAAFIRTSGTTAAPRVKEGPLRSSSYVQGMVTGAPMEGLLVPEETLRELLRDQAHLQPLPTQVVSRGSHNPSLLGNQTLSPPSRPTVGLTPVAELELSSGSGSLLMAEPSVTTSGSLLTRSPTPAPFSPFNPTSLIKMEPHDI
Outline: as §1

ELK4 = target: T3, ELK4 (Homo sapiens, UniProt P28324-2 1-405); conditions: protein: recombinant; tags: N-terminal GST; dsDNA, one strand shown
T3 sequence: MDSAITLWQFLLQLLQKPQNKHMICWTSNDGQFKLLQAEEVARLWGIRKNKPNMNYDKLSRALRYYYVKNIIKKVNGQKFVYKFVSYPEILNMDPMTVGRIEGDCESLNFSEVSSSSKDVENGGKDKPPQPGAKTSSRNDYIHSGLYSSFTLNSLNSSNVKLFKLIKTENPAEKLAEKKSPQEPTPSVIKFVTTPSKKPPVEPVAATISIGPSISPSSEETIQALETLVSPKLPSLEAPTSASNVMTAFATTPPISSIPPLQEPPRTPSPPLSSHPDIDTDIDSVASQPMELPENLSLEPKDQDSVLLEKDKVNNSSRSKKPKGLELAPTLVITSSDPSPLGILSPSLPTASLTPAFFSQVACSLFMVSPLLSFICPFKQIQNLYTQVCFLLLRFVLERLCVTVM
Outline: as §1

ETV2 = target: T4, ETV2 (Homo sapiens, UniProt O00321 1-342); conditions: protein: recombinant; tags: N-terminal GST; dsDNA, one strand shown
T4 sequence: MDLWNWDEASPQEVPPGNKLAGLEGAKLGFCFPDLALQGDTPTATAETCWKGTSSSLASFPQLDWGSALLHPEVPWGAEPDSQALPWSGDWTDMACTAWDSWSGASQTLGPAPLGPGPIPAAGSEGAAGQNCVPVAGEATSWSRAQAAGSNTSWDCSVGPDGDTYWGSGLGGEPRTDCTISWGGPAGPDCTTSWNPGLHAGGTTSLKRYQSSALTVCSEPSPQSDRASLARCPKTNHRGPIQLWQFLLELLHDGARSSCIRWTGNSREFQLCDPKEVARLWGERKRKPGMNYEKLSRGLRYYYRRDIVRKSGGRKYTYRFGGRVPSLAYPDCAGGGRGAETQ
Outline: as §1

ELF3 = target: T5, ELF3 (Homo sapiens, UniProt P78545 1-371); conditions: protein: recombinant; tags: N-terminal GST; dsDNA, one strand shown
T5 sequence: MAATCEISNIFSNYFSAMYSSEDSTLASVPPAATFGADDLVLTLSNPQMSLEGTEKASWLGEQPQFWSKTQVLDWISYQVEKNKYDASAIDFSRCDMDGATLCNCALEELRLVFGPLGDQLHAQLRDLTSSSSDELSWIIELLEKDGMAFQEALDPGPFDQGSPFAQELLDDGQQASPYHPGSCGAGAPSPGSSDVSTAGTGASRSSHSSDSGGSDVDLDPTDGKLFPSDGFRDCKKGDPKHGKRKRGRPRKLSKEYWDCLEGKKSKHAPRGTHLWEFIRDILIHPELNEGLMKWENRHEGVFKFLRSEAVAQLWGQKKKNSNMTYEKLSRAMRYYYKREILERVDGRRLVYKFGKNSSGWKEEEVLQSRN
Outline: as §1

CRX = CRX (Homo sapiens, UniProt O43186 1-299); conditions: protein: recombinant; tags: N-terminal GST; dsDNA, one strand shown
CRX, sequence (O43186 whole entry): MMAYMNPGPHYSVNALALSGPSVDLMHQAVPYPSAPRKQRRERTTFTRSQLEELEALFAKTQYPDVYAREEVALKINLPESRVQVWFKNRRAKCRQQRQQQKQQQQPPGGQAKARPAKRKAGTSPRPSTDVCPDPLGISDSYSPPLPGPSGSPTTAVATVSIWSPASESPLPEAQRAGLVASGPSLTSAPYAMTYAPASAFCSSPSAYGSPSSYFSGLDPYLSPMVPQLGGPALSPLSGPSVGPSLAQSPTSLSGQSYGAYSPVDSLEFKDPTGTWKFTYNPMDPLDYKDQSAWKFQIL
Outline: as §1

ETV1 = ETV1 (Homo sapiens, UniProt P50549 1-477); conditions: protein: recombinant; tags: N-terminal GST; dsDNA, one strand shown
ETV1, sequence (P50549 whole entry): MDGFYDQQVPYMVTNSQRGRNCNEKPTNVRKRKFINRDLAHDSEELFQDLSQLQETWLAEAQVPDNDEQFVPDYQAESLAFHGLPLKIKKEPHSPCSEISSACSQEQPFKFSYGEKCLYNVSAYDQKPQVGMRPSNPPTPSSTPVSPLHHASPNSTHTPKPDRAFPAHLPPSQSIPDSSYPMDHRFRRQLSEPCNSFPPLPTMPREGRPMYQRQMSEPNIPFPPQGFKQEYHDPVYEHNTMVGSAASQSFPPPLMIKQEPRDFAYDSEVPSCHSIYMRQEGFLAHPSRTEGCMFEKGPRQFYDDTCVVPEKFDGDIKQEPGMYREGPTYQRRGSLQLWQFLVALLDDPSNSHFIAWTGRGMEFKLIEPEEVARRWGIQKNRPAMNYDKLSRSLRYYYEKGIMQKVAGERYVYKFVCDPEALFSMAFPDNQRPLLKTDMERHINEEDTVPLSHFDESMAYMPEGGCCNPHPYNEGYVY
Outline: as §1

ERF = target: T6, ERF (Homo sapiens, UniProt P50548 1-548); conditions: protein: recombinant; tags: N-terminal GST; dsDNA, one strand shown
T6 sequence: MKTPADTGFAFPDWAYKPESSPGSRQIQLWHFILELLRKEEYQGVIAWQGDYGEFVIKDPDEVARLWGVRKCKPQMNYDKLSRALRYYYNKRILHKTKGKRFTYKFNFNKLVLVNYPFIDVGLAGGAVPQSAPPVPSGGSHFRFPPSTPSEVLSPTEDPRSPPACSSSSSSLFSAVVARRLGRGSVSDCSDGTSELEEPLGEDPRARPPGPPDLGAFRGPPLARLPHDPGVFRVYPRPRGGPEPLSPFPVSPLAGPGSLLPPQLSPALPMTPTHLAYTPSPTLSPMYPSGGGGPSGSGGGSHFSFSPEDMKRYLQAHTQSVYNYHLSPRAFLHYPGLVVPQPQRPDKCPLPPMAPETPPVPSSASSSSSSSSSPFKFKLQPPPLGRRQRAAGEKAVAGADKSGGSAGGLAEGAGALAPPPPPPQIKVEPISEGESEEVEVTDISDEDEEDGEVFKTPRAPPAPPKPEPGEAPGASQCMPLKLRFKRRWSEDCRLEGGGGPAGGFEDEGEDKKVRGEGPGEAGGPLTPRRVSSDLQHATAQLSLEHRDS
Outline: as §1

ETV3L = target: T7, ETV3L (Homo sapiens, UniProt Q6ZN32 1-361); conditions: protein: recombinant; tags: N-terminal GST; dsDNA, one strand shown
T7 sequence: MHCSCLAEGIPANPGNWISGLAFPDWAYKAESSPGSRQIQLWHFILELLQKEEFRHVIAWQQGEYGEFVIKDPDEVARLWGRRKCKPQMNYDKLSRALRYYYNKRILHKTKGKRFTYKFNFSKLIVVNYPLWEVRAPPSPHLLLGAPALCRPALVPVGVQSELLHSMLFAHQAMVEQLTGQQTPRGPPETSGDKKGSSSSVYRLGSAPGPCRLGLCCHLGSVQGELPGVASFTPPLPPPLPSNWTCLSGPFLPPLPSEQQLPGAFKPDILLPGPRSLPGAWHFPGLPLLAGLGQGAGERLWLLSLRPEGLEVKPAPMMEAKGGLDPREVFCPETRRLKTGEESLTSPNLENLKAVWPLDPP
Outline: as §1

ETS2 = target: T8, ETS2 (Homo sapiens, UniProt P15036 1-469); conditions: protein: recombinant; tags: N-terminal GST; dsDNA, one strand shown
T8 sequence: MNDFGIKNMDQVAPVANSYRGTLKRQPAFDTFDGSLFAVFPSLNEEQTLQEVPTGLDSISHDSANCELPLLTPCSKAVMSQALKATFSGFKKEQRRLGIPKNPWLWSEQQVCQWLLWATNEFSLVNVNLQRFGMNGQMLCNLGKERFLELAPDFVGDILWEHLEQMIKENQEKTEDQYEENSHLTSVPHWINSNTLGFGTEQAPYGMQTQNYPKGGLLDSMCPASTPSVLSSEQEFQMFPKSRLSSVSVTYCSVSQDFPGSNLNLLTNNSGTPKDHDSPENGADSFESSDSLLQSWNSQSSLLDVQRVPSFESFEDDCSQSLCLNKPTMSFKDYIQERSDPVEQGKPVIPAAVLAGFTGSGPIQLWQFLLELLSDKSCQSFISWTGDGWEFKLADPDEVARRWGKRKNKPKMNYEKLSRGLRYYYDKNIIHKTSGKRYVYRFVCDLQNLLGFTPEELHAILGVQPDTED
Outline: as §1

SPDEF = target: T9, SPDEF (Homo sapiens, UniProt O95238 1-335); conditions: protein: recombinant; tags: N-terminal GST; dsDNA, one strand shown
T9 sequence: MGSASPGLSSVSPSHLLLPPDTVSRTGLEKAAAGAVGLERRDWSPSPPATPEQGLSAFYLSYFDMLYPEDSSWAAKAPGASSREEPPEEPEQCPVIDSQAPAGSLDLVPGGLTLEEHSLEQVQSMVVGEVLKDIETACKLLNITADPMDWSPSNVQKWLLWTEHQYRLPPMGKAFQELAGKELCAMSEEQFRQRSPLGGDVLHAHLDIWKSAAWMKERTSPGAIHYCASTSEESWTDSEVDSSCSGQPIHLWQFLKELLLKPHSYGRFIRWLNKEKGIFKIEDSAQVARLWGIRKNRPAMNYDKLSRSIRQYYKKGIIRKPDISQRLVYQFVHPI
Outline: as §1

ETV7 = target: T10, ETV7 (Homo sapiens, UniProt Q9Y603 1-341); conditions: protein: recombinant; tags: N-terminal GST; dsDNA, one strand shown
T10 sequence: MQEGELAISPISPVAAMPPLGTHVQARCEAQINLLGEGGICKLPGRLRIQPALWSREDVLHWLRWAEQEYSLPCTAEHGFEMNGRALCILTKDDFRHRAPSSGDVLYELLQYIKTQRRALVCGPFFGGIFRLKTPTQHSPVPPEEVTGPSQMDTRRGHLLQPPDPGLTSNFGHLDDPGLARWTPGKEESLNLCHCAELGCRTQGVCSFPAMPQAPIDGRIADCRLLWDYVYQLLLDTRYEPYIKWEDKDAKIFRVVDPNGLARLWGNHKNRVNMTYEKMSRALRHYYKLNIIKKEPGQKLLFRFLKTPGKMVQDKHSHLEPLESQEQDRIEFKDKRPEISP
Outline: as §1

ELF5 = target: T11, ELF5 (Homo sapiens, UniProt Q9UKW6-2 1-255); conditions: protein: recombinant; tags: N-terminal GST; dsDNA, one strand shown
T11 sequence: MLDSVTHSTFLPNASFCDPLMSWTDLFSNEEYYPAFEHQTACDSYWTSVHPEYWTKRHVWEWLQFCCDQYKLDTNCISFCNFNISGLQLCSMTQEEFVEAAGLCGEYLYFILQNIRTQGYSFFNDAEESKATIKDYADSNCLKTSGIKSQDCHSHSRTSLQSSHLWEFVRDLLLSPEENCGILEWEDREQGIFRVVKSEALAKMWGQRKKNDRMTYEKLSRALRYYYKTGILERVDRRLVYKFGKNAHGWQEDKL
Outline: as §1

ETV3 = target: T12, ETV3 (Homo sapiens, UniProt P41162-2 1-143); conditions: protein: recombinant; tags: N-terminal GST; dsDNA, one strand shown
T12 sequence: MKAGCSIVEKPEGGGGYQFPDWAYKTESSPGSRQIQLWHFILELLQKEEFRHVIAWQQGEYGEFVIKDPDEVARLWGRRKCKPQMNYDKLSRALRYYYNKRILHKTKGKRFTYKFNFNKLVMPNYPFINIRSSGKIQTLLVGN
Outline: as §1

ETV6 = ETV6 (Homo sapiens, UniProt P41212 1-452); conditions: protein: recombinant; tags: N-terminal GST; dsDNA, one strand shown
ETV6, sequence (P41212 whole entry): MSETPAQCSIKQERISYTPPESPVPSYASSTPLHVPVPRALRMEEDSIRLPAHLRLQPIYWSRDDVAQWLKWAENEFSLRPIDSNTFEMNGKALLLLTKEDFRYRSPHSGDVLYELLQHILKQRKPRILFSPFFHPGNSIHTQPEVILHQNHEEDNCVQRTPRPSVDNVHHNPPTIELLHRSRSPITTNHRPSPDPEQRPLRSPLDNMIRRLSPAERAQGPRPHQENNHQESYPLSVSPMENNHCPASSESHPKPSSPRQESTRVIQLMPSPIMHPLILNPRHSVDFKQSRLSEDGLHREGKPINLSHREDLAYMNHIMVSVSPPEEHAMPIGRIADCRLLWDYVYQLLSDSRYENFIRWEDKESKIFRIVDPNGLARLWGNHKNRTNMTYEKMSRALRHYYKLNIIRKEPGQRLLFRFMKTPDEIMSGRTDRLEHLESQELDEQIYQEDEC
Outline: as §1

For ACCCGA, the binding signal (FEV) was 1.1 fold enrichment (6-mer frequency, TF over GST control), the binding signal (ETV5) was 1.08 fold enrichment (6-mer frequency, TF over GST control) and the binding signal (HSF1) was 1.21 fold enrichment (6-mer frequency, TF over GST control). The binding signal (SPIC) was 1.08 fold enrichment (6-mer frequency, TF over GST control), the binding signal (ELF4) was 1.03 fold enrichment (6-mer frequency, TF over GST control) and the binding signal (ELK4) was 1.04 fold enrichment (6-mer frequency, TF over GST control). For the same sequence, the binding signal (ETV2) was 1.17 fold enrichment (6-mer frequency, TF over GST control), the binding signal (ELF3) was 1.11 fold enrichment (6-mer frequency, TF over GST control) and the binding signal (CRX) was 1.1 fold enrichment (6-mer frequency, TF over GST control). For the same sequence, the binding signal (ETV1) was 1.1 fold enrichment (6-mer frequency, TF over GST control), the binding signal (ERF) was 1.22 fold enrichment (6-mer frequency, TF over GST control) and the binding signal (ETV3L) was 1.05 fold enrichment (6-mer frequency, TF over GST control). The binding signal (ETS2) was 1.07 fold enrichment (6-mer frequency, TF over GST control), the binding signal (SPDEF) was 1.03 fold enrichment (6-mer frequency, TF over GST control) and the binding signal (ETV7) was 1.11 fold enrichment (6-mer frequency, TF over GST control). The binding signal (ELF5) was 1.01 fold enrichment (6-mer frequency, TF over GST control), the binding signal (ETV3) was 1.05 fold enrichment (6-mer frequency, TF over GST control) and the binding signal (ETV6) was 1.04 fold enrichment (6-mer frequency, TF over GST control).
